This is an account of results in PubChem BioAssay (NCATS).

Results filed as inconclusive are left out. Where a call stands in place of a potency, no number is given. Values without a mark were called inactive. Activity calls are given as the source filed them. The call rests on the fitted dose curve; in most records, active means well fitted curve in the direction sought with a large enough effect; inconclusive means small, poorly fitted or top-dose-only effect, or another doubt; inactive means no such curve, though single readings can be large; an effect the other way counts as inactive or inconclusive.

One assay in a line: qHTS of pediatric cancer cell lines to identify multiple opportunities for drug repurposing: Primary screen for U-2 OS cells (AID 1347096). Further: nearly all actives have a fitted effect of over 50% in size. To be noted: U-2 OS viability, CellTiter-Glo luminescence, 48 h; series mostly up to 46 µM. An outline of the steps:
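Cells (500-1,000/well) in growth media were settled 5 h at 37 degrees C, then given compounds for 48 h. Viability was read as CellTiter-Glo luminescence. Primary runs used MIPE at 11 points (0.78 nM-46 µM) and NPC at 8 points (0.59 nM-46 µM); follow-ups used 11 points.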
Consider `CCCOC(=O)c1ccc(O)cc1`, for which the Potency result was “inactive”.

Turning to `O=C(O)Cc1cccc(-c2cc(CCCCCCc3ccc(O[C@H]4O[C@H](CO)[C@@H](O)[C@H](O)[C@@H]4O)c(-c4cccc(CC(=O)O)c4)c3)ccc2O[C@H]2O[C@H](CO)[C@@H](O)[C@H](O)[C@@H]2O)c1`, the activity change, negative = cytotoxic was 2.96% [at 0.597 µM].

In the case of `O=C(O)/C=C\C(=O)O`, the Potency entry is “inactive”.

With `CC(C(=O)O)c1ccc2c(c1)[nH]c1ccc(Cl)cc12` (centres undefined), the Potency result was “inactive”.

Turning to `COc1ccc(-c2cc(=S)ss2)cc1`, the Potency entry is “inactive”.

`O=C(CCN1CCN(CCO)CC1)N1c2ccccc2Sc2ccc(C(F)(F)F)cc21`: the Potency entry was “inactive”.

Turning to `c1ccc2sc(SN3CCOCC3)nc2c1`, the Potency result is “inactive”.

`O=C(OCc1ccccc1)c1ccccc1`: the Potency result is “inactive”.

In the case of `Nc1c(CC(=O)O)cccc1C(=O)c1ccc(Br)cc1`, the Potency entry is “inactive”.

For `CC(=O)c1ccc(OCC(=O)N2CCCCC2)cc1`, the Potency result is “inactive”.

As to `CNC(=O)c1c(I)c(NC(=O)CCCCC(=O)Nc2c(I)c(C(=O)O)c(I)c(C(=O)NC)c2I)c(I)c(C(=O)O)c1I`, the Potency result is “inactive”.

Consider `O=C(O)c1cc(O)c(O)c(O)c1`, for which the Potency result was “inactive”.

`C=CCCCCCCCCC(=O)O`: the Potency result is “inactive”.

As for `Cc1ccc(C(=O)c2ccc(CC(=O)O)n2C)cc1`, the Potency entry is “inactive”.

With `Nc1cc(-c2ccncc2)c[nH]c1=O`, the Potency entry is “inactive”.

Take `COc1ccnc2c1CCCCC2S(=O)c1nc2ccccc2[nH]1` (centres undefined): the Potency result is “inactive”.

For `N=C(N)N`, the Potency entry was “inactive”.

On to `CCCCCCCC/C=C/C(=O)O`, for which the Potency entry was “inactive”.

In the case of `Nc1ccc(C(=O)O)c(O)c1`, the Potency result is “inactive”.

Regarding `CC1(C)S[C@@H]2[C@H](NC(=O)[C@H](N)c3ccccc3)C(=O)N2[C@H]1C(=O)O`, the Potency entry was “inactive”.

As to `CN(C)[C@@H]1C(=O)C(C(=O)NCN2CCCC2)=C(O)[C@@]2(O)C(=O)C3=C(O)c4c(O)cccc4[C@@](C)(O)C3C[C@@H]12` (some centres undefined), the Potency entry is “inactive”.

`CCCCCCCCCCCCOCCO`: the Potency entry is “inactive”.

`CC(=O)SCC(CC(=O)c1ccc(C)cc1)C(=O)O` (centres undefined): the Potency entry was “inactive”.

For `O=C(O)c1ccccc1Nc1cccc(C(F)(F)F)c1`, the Potency entry was “inactive”.

Consider `CCOc1ccc2nc(S(N)(=O)=O)sc2c1`, for which the Potency result was “inactive”.

For the molecule `Cc1c(Nc2ncccc2C(=O)O)cccc1C(F)(F)F`, the Potency result was “inactive”.

Turning to `O=C(/C=C/c1ccccc1)NCCO`, the Potency result is “inactive”.

For the molecule `CCCCCCOc1ccccc1C(N)=O`, the Potency result is “inactive”.

In the case of `CCOC(=O)c1ccccc1O`, the Potency result was “inactive”.

Take `COc1cc2c3cc1Oc1cc(ccc1O)C[C@@H]1c4c(cc(OC)c(O)c4Oc4ccc(cc4)C[C@@H]3N(C)CC2)CC[N+]1(C)C`: the Potency result was “inactive”.

As for `O=C(O)Cc1ccc2c(c1)C(=O)c1ccccc1CO2`, the Potency result is “inactive”.

Consider `Cc1c(N)c(=O)n(-c2ccccc2)n1C`, for which the Potency entry was “inactive”.

For `Clc1ccccc1-c1nc(-c2ccncc2)no1`, the Potency result is “inactive”.

On to `CC(C)(C)c1nnc(NS(=O)(=O)c2ccc(N)cc2)s1`, for which the Potency entry was “inactive”.

Regarding `CN1CCN(c2cc3c(nn2)Oc2ccccc2N3C)CC1`, the Potency entry is “inactive”.

As to `CC(C)OC(=O)c1cc(C(=O)OC(C)C)cc([N+](=O)[O-])c1`, the Potency entry is “inactive”.

The next assay can be described thus: qHTS of pediatric cancer cell lines to identify multiple opportunities for drug repurposing: Primary screen for Saos-2 cells (AID 1347097). Further: nearly all actives have a fitted effect of over 40% in size. Further: potency means the concentration at half of the fitted maximal effect. To be noted: Saos-2 viability, CellTiter-Glo ATP luminescence, 48 h; series mostly up to 46 µM. Summed up:
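ATP-based luminescence (CellTiter-Glo) quantifies viability after a 48-hour exposure. Compounds are dosed across 8 or 11 final concentrations; DMSO and 2.3 µM bortezomib serve as controls.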
Background: Quantitative high-throughput screening tests each substance at several concentrations.
On to `O=C(O)Cc1cccc(-c2cc(CCCCCCc3ccc(O[C@H]4O[C@H](CO)[C@@H](O)[C@H](O)[C@@H]4O)c(-c4cccc(CC(=O)O)c4)c3)ccc2O[C@H]2O[C@H](CO)[C@@H](O)[C@H](O)[C@@H]2O)c1`, for which the activity change, negative = cytotoxic was 9.71% [at 0.597 µM].

For the molecule `O=C(O)/C=C\C(=O)O`, the Potency entry was “inactive”.

With `CC(C(=O)O)c1ccc2c(c1)[nH]c1ccc(Cl)cc12` (centres undefined), the Potency entry was “inactive”.

For `COc1ccc(-c2cc(=S)ss2)cc1`, the Potency result was “inactive”.

In the case of `O=C(CCN1CCN(CCO)CC1)N1c2ccccc2Sc2ccc(C(F)(F)F)cc21`, the Potency entry was “inactive”.

`c1ccc2sc(SN3CCOCC3)nc2c1`: the Potency entry is “inactive”.

For `O=C(OCc1ccccc1)c1ccccc1`, the Potency result was “inactive”.

As for `Nc1c(CC(=O)O)cccc1C(=O)c1ccc(Br)cc1`, the Potency result was “inactive”.

On to `CC(=O)c1ccc(OCC(=O)N2CCCCC2)cc1`, for which the Potency result was “inactive”.

With `CNC(=O)c1c(I)c(NC(=O)CCCCC(=O)Nc2c(I)c(C(=O)O)c(I)c(C(=O)NC)c2I)c(I)c(C(=O)O)c1I`, the Potency result was “inactive”.

Regarding `C=CCCCCCCCCC(=O)O`, the Potency entry was “inactive”.

Consider `Cc1ccc(C(=O)c2ccc(CC(=O)O)n2C)cc1`, for which the Potency entry is “inactive”.

Turning to `Nc1cc(-c2ccncc2)c[nH]c1=O`, the Potency entry is “inactive”.

Regarding `Nc1nc2ccc([N+](=O)[O-])cc2s1`, the Potency entry is “inactive”.

Turning to `COc1ccnc2c1CCCCC2S(=O)c1nc2ccccc2[nH]1` (centres undefined), the Potency entry was “inactive”.

Take `N=C(N)N`: the Potency result was “inactive”.

Regarding `CCCCCCCC/C=C/C(=O)O`, the Potency entry was “inactive”.

Regarding `Nc1ccc(C(=O)O)c(O)c1`, the Potency result is “inactive”.

As for `CC1(C)S[C@@H]2[C@H](NC(=O)[C@H](N)c3ccccc3)C(=O)N2[C@H]1C(=O)O`, the Potency result is “inactive”.

For `CN(C)[C@@H]1C(=O)C(C(=O)NCN2CCCC2)=C(O)[C@@]2(O)C(=O)C3=C(O)c4c(O)cccc4[C@@](C)(O)C3C[C@@H]12` (some centres undefined), the Potency result is “inactive”.

On to `CCCCCCCCCCCCOCCO`, for which the Potency result is “inactive”.

For the molecule `O=C(O)c1ccccc1Nc1cccc(C(F)(F)F)c1`, the Potency result is “inactive”.

Consider `CCCSc1ccc2nc(NC(=O)OC)[nH]c2c1`, for which the Potency was 4.22 µM (active).

Consider `Cc1c(Nc2ncccc2C(=O)O)cccc1C(F)(F)F`, for which the Potency result is “inactive”.

In the case of `O=C(/C=C/c1ccccc1)NCCO`, the Potency entry is “inactive”.

As to `CCCCCCOc1ccccc1C(N)=O`, the Potency result is “inactive”.

Turning to `CCOC(=O)c1ccccc1O`, the Potency entry is “inactive”.

As for `COc1cc2c3cc1Oc1cc(ccc1O)C[C@@H]1c4c(cc(OC)c(O)c4Oc4ccc(cc4)C[C@@H]3N(C)CC2)CC[N+]1(C)C`, the Potency result was “inactive”.

Turning to `O=C(O)Cc1ccc2c(c1)C(=O)c1ccccc1CO2`, the Potency result was “inactive”.

For `Cc1c(N)c(=O)n(-c2ccccc2)n1C`, the Potency result is “inactive”.

For `Clc1ccccc1-c1nc(-c2ccncc2)no1`, the Potency entry was “inactive”.

As for `CN1CCN(c2cc3c(nn2)Oc2ccccc2N3C)CC1`, the Potency result is “inactive”.

Turning to `CC(C)OC(=O)c1cc(C(=O)OC(C)C)cc([N+](=O)[O-])c1`, the Potency result is “inactive”.
